Measured values as given in PubChem BioAssay (EPA / NIEHS).
Results filed as inconclusive are left out. Activity calls are given as the source filed them. Rule for the calls, unless noted: active = hit-call score of the fitted dose curve at least 0.9, where 1 is the maximum; inactive = score below 0.9.

Experiments:
[1] = biological target: Steroid hormone receptor ERR1 (Homo sapiens) (UniProt P11474); experiment: ATG_ERRa_TRANS: Attagene TRANS-FACTORIAL HepG2 Assay for human Estrogen-Related Receptor alpha (ERRa) (AID 2282971; active = hit-call score of the fitted dose curve at least 0.9, where 1 is the maximum); conditions: HepG2 Attagene TRANS reporter, ERRa transactivation
Chain of Steroid hormone receptor ERR1 (Homo sapiens) (P11474 whole entry, looked up, the tested form may be a part): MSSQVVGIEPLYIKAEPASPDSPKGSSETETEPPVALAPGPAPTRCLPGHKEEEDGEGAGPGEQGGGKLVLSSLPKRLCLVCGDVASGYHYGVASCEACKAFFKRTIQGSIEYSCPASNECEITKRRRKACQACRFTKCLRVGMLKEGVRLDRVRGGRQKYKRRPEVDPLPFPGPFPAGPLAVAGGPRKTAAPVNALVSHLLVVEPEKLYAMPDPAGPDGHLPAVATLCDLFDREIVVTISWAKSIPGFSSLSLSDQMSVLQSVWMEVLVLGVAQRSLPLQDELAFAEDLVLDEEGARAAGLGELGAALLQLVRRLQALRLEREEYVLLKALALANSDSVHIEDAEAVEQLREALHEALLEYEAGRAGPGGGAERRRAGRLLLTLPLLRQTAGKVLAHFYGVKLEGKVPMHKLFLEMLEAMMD
Summary of the method: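 HepG2 cells transiently transfected with GAL4-UAS reporter units and chimeric NR-Gal4 constructs; after 24 hour compound incubation, reporter mRNA quantified by RT-PCR, fluorescent labelling and capillary electrophoresis, gain of signal versus DMSO.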

[2] = BSK_3C_Vis: BioMAP Diversity Plus: 3C Assay for Morphology Visualization (AID 2283025); conditions: primary human endothelial cells (HUVEC);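 note: fitted both ways so gain or loss versus DMSO counts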
Summary of the method: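 Morphology read by light microscopy serves as a background control for the multiplexed 3C assay in human umbilical vein endothelial cells, taken 24 h after dosing, with DMSO as the negative control and bidirectional curve fitting.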

[3] = read-out: Transforming growth factor beta 1 (TGFb1), TGFB1 (gene 7040); experiment: BSK_BE3C_TGFb1: BioMAP Diversity Plus: BE3C Assay for Transforming growth factor beta 1 (TGFb1) Biomarker Activity (AID 2283036); conditions: primary human bronchial epithelial cells; actives raise or lower the signal
Summary of the method: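 Bronchial epithelial primary cells are treated with test chemical, then TGF-b1 is quantified by ELISA after 24 hours. Values derive from bidirectional fitting against DMSO, with cytotoxicity checked by SRB staining in parallel cultures.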

[4] = read-out: Transforming growth factor beta 1 (TGFb1), TGFB1 (gene 7040); experiment: BSK_KF3CT_TGFb1: BioMAP Diversity Plus: KF3CT Assay for Transforming growth factor beta 1 (TGFb1) Biomarker Activity (AID 2283072); conditions: primary human keratinocytes with fibroblasts; actives raise or lower the signal
Summary of the method: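 KF3CT co-culture (keratinocytes + fibroblasts), 24 h exposure → TGF-b1 ELISA → bidirectional fit, DMSO = baseline. Parallel SRB total-protein staining (0.1% SRB, 10% TCA fixation, 560 nm) for cytotoxicity.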

[5] = BSK_SAg_Proliferation: Cell Proliferation Assessment in the BioMAP Diversity Plus: SAg Assay (AID 2283095); conditions: primary human HUVEC with PBMC;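 note: relative cell number as total protein by SRB absorbance in sub-confluent culture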
Summary of the method: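 Absorbance of sulforhodamine B at 560 nm reports total protein in a human vascular endothelial/PBMC co-culture after 96 h chemical exposure. Gain or loss of signal is fitted in both directions against DMSO.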

[6] = BSK_SAg_SRB: Viability Assessment in the BioMAP Diversity Plus: SAg Assay (AID 2283096); conditions: primary human HUVEC with PBMC;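 note: cells read one day after compound addition; hits may be either gain or loss of signal compared with DMSO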
Summary of the method: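 This overt-cytotoxicity endpoint quantifies protein in human endothelial/PBMC co-cultures at 24 h using SRB absorbance (560 nm) after trichloroacetic acid fixation. Values reflect signal change from the DMSO negative control, fitted bidirectionally.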

[7] = BSK_BT_PBMCCytotoxicity: PBMC Cytotoxicity Assessment in the BioMAP Diversity Plus: BT Assay (AID 2284225); conditions: primary human B cells with PBMC;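 note: PBMC viability measured by Alamar Blue dye reduction fluorescence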
Summary of the method: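 Viability by Alamar Blue reduction (6 h, ex/em 546/580 nm) after 90 h culture of SEB/TSST-1-activated PBMC (20 ng/mL each) given compound 1 h before activation. DMSO served as baseline for curve fitting.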

[8] = read-out: Secreted IgG (sIgG), gene 3500; experiment: BSK_BT_sIgG: BioMAP Diversity Plus: BT Assay for Secreted IgG (sIgG) Biomarker Activity (AID 2284226); conditions: primary human B cells with PBMC
Summary of the method: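 Cells (B cells with peripheral blood mononuclear cells) are dosed, cultured 24 h, then supernatant IgG is measured by ELISA. DMSO serves as negative control; curves are fitted for signal increase.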

[9] = read-out: Interleukin 6 (IL6), IL6 (gene 3569); experiment: BSK_BT_xIL6: BioMAP Diversity Plus: BT Assay for Interleukin 6 (IL6) Biomarker Activity (AID 2284228); conditions: primary human B cells with PBMC
Summary of the method: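 Human B cell/PBMC co-culture; secreted IL-6 quantified by Luminex xMAP 24 h after chemical dosing, fitted relative to DMSO. Parallel PBMC viability by Alamar Blue after 1 h pretreatment, 20 ng/mL SEB and TSST-1, 90 h incubation.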

[10] = read-out: Interleukin 17A (IL17A), IL17A (gene 3605); experiment: BSK_BT_xIL17A: BioMAP Diversity Plus: BT Assay for Interleukin 17A (IL17A) Biomarker Activity (AID 2284229); conditions: primary human B cells with PBMC
Summary of the method: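 Co-culture of human B cells and PBMC, dosed for 24 h in 96-well format. Secreted IL-17A measured with Luminex xMAP; gain-direction fitting against DMSO as baseline.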

[11] = read-out: Tumor necrosis factor (Homo sapiens) (UniProt P01375); experiment: BSK_BT_xTNFa: BioMAP Diversity Plus: BT Assay for Tumor necrosis factor alpha (TNF-alpha) Biomarker Activity (AID 2284230); conditions: primary human B cells with PBMC
Summary of the method: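 Endpoint derived in the positive direction versus DMSO vehicle. Cells: B cells together with PBMC, exposed 24 h before TNF-alpha in the medium was read on the Luminex xMAP platform.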

[12] = read-out: Collagen I, COL1A1 (gene 1277); experiment: BSK_MyoF_CollagenI: BioMAP Diversity Plus: MyoF Assay for Collagen I Biomarker Activity (AID 2284238); conditions: primary human lung fibroblasts
Summary of the method: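 Primary human lung fibroblasts (MyoF system) treated 24 h; Collagen I quantified by ELISA and fitted in positive direction against DMSO. Parallel SRB total-protein staining assessed overt cytotoxicity.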

[13] = read-out: Collagen III, COL3A1 (gene 1281); experiment: BSK_MyoF_CollagenIII: BioMAP Diversity Plus: MyoF Assay for Collagen III Biomarker Activity (AID 2284239); conditions: primary human lung fibroblasts
Summary of the method: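 Primary human lung fibroblasts (BioMAP MyoF system) exposed 24 h. Collagen III measured by ELISA; positive-direction fit relative to DMSO.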

[14] = read-out: Interleukin 17F (IL17F), IL17F (gene 112744); experiment: BSK_BT_xIL17F: BioMAP Diversity Plus: BT Assay for Interleukin 17F (IL17F) Biomarker Activity (AID 2284243); conditions: primary human B cells with PBMC
Summary of the method: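 Human PBMC co-cultured with B cells, compound exposure 24 h; secreted IL-17F quantified by Luminex xMAP, referenced to DMSO control. PBMC viability measured in parallel by Alamar Blue reduction.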

[15] = read-out: Actin alpha 1 (ACTA1), ACTA1 (gene 58); experiment: BSK_MyoF_ACTA1: BioMAP Diversity Plus: MyoF Assay for Actin alpha 1 (ACTA1) Biomarker Activity (AID 2284244); conditions: primary human lung fibroblasts
Summary of the method: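 Cells were exposed to chemical for 24 h before a-SMA levels were quantified by ELISA in human lung fibroblasts. Increases were fitted against DMSO as negative control; parallel SRB staining (0.1% after 10% TCA fixation, 560 nm) assessed cytotoxicity.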

[16] = read-out: Interleukin 2 (IL2), IL2 (gene 3558); experiment: BSK_BT_xIL2: BioMAP Diversity Plus: BT Assay for Interleukin 2 (IL2) Biomarker Activity (AID 2284245); conditions: primary human B cells with PBMC
Summary of the method: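 The BT system combines human B cells with peripheral blood mononuclear cells. Twenty-four hours after chemical dosing, secreted IL-2 was measured with xMAP bead technology, and responses were analyzed as increases over DMSO controls.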

[17] = read-out: Basic fibroblast growth factor (bFGF), FGF2 (gene 2247); experiment: BSK_MyoF_bFGF: BioMAP Diversity Plus: MyoF Assay for Basic fibroblast growth factor (bFGF) Biomarker Activity (AID 2284246); conditions: primary human lung fibroblasts
Summary of the method: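 Chemicals are added to human lung fibroblast cultures and incubated 24 h. bFGF is then measured by ELISA, while parallel cultures receive SRB staining for total protein as a cytotoxicity check. Data are fitted upward against DMSO.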

[18] = read-out: Collagen IV, COL4A1 (gene 1282); experiment: BSK_MyoF_CollagenIV: BioMAP Diversity Plus: MyoF Assay for Collagen IV Biomarker Activity (AID 2284247); conditions: primary human lung fibroblasts
Summary of the method: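 Human lung fibroblast system, 24 h chemical exposure. Endpoint: Collagen IV by ELISA, upward fit vs DMSO.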

[19] = read-out: Interleukin-8 (IL8), CXCL8 (gene 3576); experiment: BSK_MyoF_IL8: BioMAP Diversity Plus: MyoF Assay for Interleukin-8 (IL8) Biomarker Activity (AID 2284261); conditions: primary human lung fibroblasts
Summary of the method: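 Human lung fibroblast (MyoF system) cultures dosed for 24 h, then IL-8 measured by ELISA. Response taken relative to DMSO; parallel SRB total-protein staining for cytotoxicity.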

Decorin, DCN (gene 1634) = experiment: BSK_MyoF_Decorin: BioMAP Diversity Plus: MyoF Assay for Decorin Biomarker Activity (AID 2284265); conditions: primary human lung fibroblasts
Summary of the method: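 Human lung fibroblast cultures were dosed for 24 h, and decorin was then measured by ELISA. Parallel cultures were stained with sulforhodamine B for total protein as a cytotoxicity check. Gain of signal was fitted relative to DMSO.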

Measured: AC50

Chain of Tumor necrosis factor (Homo sapiens) (P01375 whole entry, looked up): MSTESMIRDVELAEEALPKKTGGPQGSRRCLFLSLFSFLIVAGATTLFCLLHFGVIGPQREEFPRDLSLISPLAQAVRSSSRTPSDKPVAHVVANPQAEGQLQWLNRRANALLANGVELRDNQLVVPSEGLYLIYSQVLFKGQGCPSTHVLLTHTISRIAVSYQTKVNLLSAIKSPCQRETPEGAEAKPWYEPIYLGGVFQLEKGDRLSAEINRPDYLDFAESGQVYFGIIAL

ClC1=C(Cl)[C@]2(Cl)[C@@H]3[C@@H](Cl)[C@H](Cl)C[C@@H]3[C@@]1(Cl)C2(Cl)Cl
inactive: [1]

COC(=O)COc1ccc(Cl)cc1Cl
inactive: [1]

O=c1c2ccccc2c(=O)c2c1cc(Cl)c1[nH]c3c([nH]c12)c(Cl)cc1c(=O)c2ccccc2c(=O)c13
not listed: [1]
inactive: all other assays above

N#CCCCCC#N
inactive: [2] | [3] | [4] | [5] | [6]

O=C1C(Cl)=C(Cl)C(=O)C(Cl)=C1Cl
inactive: [3] | Decorin, DCN (gene 1634)
active: [2] 4.54 µM | [4] 20 µM | [5] 7.77 µM | [6] 30.9 µM | [7] 26.4 µM | [8] 32.6 µM | [9] 30.3 µM | [10] 20 µM | [11] 20 µM | [12] 16.6 µM | [13] 14.4 µM | [14] 28.8 µM | [15] 23.8 µM | [16] 29.3 µM | [17] 30.9 µM | [18] 25 µM | [19] 32 µM

Cl/C=C\CCl
inactive: [1]

CC(=O)/C=C/c1ccccc1
active: [5] 13 µM | [7] 17.4 µM | [8] 27.2 µM | [9] 20 µM | [10] 20 µM | [11] 20 µM | [14] 20 µM | [16] 20 µM
not listed: [1]
inactive: all other assays above

CC1CCC(=O)O1 (stereo unspecified)
inactive: [1]

N#CC(c1ccccc1)c1ccccc1
inactive: [1]

CCC(C)c1cc([N+](=O)[O-])cc([N+](=O)[O-])c1OC(=O)C=C(C)C (stereo unspecified)
active: [2] 14.5 µM | [3] 3.97 µM | [4] 12.4 µM | [5] 8.87 µM | [6] 15.3 µM | [7] 20 µM | [8] 20 µM | [9] 20 µM | [10] 14.4 µM | [11] 30.8 µM | [12] 4.1 µM | [13] 5.36 µM | [14] 29.3 µM | [15] 5.45 µM | [16] 30.9 µM | [17] 32.6 µM | [18] 12.3 µM | [19] 36.9 µM | Decorin, DCN (gene 1634) 20 µM
